Shown are actives, neighbours in structure and some others; about 3% of the full set was active somewhere.
A549 viability: A549 cytotoxicity, counter-screen for Nrf2 inhibitors | A549 ARE-Fluc cells, CellTiter-Fluor viability, 18-24 h | Potency, µM (top dose mostly 46 µM), for inactives: top-dose activity change, negative = cytotoxicity, most hits filed as inhibitors | actives 0.16% (n = 390,000); also: % is scaled to controls: 0 for no effect and ±100 for the full control effect
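A549 ARE-Fluc cells in 5% FBS OPTI-MEM, 5000 cells/well, rested 2 h then exposed to compounds in concentration-response for 18-24 h at 37 °C. Viability by CellTiter-Fluor fluorescence (Ex 405/Em 525) after 30 min; luciferase luminescence (BugLite, 15 min, RT) read afterwards.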
GALK inh: blocks human galactokinase activity; P51570; Purified GALK, Kinase-Glo residual ATP luminescence; Potency, µM (top dose mostly 57.5 µM), inactives show at the top dose activity change, negative = inhibition, usual class: inhibitors; actives 0.007% (n = 270,000); AID 1868; also: % is scaled to controls: 0 for no effect and ±100 for the full control effect
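The enzyme phosphorylates galactose (100 uM) using ATP (35 uM); inhibition is detected as higher residual ATP, quantified by bioluminescence after 1 h reaction at room temperature, pH 8.0.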
rTrxR1 inhibitor: inhibitors of rat thioredoxin reductase 1; recombinant rTrxR1, NADPH fluorescence consumption, selenite substrate; O89049; actives 1% (n = 390,000); AID 588453; Potency, µM (doses to about 114 µM), for the others: at the top dose activity change, negative = inhibition, usual class: inhibitors; also: % is scaled to controls: 0 for no effect and ±100 for the full control effect; nearly all actives have a fitted effect of over 65% in size
Target sequence (O89049 whole entry, looked up): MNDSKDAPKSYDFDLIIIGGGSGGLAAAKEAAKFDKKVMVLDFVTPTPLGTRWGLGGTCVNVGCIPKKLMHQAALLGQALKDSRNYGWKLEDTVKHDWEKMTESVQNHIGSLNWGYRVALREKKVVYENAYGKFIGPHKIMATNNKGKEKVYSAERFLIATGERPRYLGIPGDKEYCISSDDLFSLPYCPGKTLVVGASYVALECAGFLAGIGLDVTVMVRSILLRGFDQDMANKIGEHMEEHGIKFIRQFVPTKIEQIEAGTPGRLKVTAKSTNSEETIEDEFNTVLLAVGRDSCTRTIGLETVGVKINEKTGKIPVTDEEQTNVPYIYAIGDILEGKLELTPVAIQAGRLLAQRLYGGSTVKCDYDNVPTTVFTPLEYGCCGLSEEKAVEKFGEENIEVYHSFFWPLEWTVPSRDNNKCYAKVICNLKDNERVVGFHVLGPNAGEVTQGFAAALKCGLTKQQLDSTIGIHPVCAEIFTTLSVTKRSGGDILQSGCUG
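Rat TrxR1 (90 nM in the dispensed reagent) was pre-reduced with 400 uM NADPH for 5 min at room temperature, then incubated with compound for 15 min. After 400 uM selenite was added, NADPH fluorescence (Ex 340/Em 450 nm) was followed for 8 min.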
Nrf2 inh: blocks Nrf2 signaling. actives 2.1% (n = 360,000). Potency, µM (series often up to 46 µM), for the others: at the highest dose activity change, negative = inhibition, usual class: inhibitors. A549 ARE-Fluc reporter, luciferase luminescence, 18-24 h. AID 504444; also: % is scaled to controls: 0 for no effect and ±100 for the full control effect; nearly all actives have a fitted effect of over 60% in size
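In this cell-based qHTS, ARE-driven firefly luciferase in A549 cells reports Nrf2 activity; the luminescent signal after BugLite lysis is the measured value, with a prior CellTiter-Fluor read for cell health.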
Nrf2 activator: Nrf2 pathway activation; Potency, µM (titrated, usually from 46.1 µM), for inactives: at the top dose activation, hits mostly activators; actives 0.31% (n = 410,000); AREc32 ARE-luciferase reporter (MCF7-derived line), luminescence, 24 h; AID 624171; also: % of control where 0% means no effect; nearly all actives have a fitted effect of over 65% in size
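Reporter line AREc32 (ARE-Fluc), seeded overnight in OPTI-MEM with 5% FBS; compound pin-transferred, 24 hr at 37 deg C, 5% CO2; luminescent read-out.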
TrxR1 substrate: rat thioredoxin reductase 1 substrate activity | Potency, µM (doses to about 114 µM), without a hit: at the top dose activity change, negative = substrate turnover | AID 588456 | purified TrxR1 substrate turnover, NADPH consumption readout | O89049 | actives 0.01% (n = 390,000); also: % is scaled to controls: 0 for no effect and ±100 for the full control effect; nearly all actives have a fitted effect of over 50% in size
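Rat TrxR1, dispensed at 90 nM, was prereduced with 400 uM NADPH (final) for 5 min at ~22 deg C, then incubated with compound 15 min before 400 uM selenite. A first-read NADPH fluorescence drop versus no-compound background flagged substrates.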
Active calls of the source: *; [ ] = another dose, or the depositor's remark. Calls follow the shape of the dose curve; as a rule, active = well fitted curve in the direction sought with a large enough effect; inconclusive = small, poorly fitted or top-dose-only effect, or another doubt; inactive = no such curve, though single readings can be large; an effect the other way counts as inactive or inconclusive. Potency is read from the fitted curve at half-maximal effect.

What do the screens show for `CN=c1sc(C(=O)Nc2ccccc2)c(C)n1C`?
A549 viability: -2.2%; GALK inh: 5.3%; rTrxR1 inhibitor: 4.8%[57.1 µM]; Nrf2 inh: inconclusive; Nrf2 activator: 4.1%; TrxR1 substrate: 4.5%[57.1 µM]

What do the screens show for `CCc1ccc(NC(=O)C2=CC(c3ccc(OC)c(OC)c3)=NS(=O)(=O)N2C)cc1`?
A549 viability: -20.4%; rTrxR1 inhibitor: 4.9%[57.1 µM]; Nrf2 inh: 23.1µM*; Nrf2 activator: -0.2%; TrxR1 substrate: -4.7%[57.1 µM]

What do the screens show for `O=C(NCCc1ccc(Cl)cc1)c1ccc(CS(=O)Cc2ccc(Cl)cc2)o1` (centres undefined)?
A549 viability: inconclusive; GALK inh: 0.6%; rTrxR1 inhibitor: -9.4%; Nrf2 inh: 25.9µM*; Nrf2 activator: 1.9%; TrxR1 substrate: -0.3%

Results for CN(c1ccccc1)S(=O)(=O)c1cccc(NC(=O)Cn2cnc3ccccc3c2=O)c1 ?
A549 viability: -1.1%; GALK inh: 1.4%; rTrxR1 inhibitor: 14.7%[57.1 µM]; Nrf2 activator: 2.2%; TrxR1 substrate: -4.8%

Results for Cc1ccc(C)c(N2CCN(Cc3nnnn3C3CCCCC3)CC2)c1 ?
A549 viability: 12.8%; GALK inh: -0.4%; rTrxR1 inhibitor: -2.7%[57.1 µM]; Nrf2 activator: 0.0%; TrxR1 substrate: 4.4%[57.1 µM]

How did COc1ccc(CCNC(=O)c2ccc3ccccc3n2)cc1OC do in these assays?
A549 viability: -13.1%; GALK inh: -0.4%; rTrxR1 inhibitor: 6.2%; Nrf2 inh: 23.1µM*; Nrf2 activator: 4.3%; TrxR1 substrate: -0.6%

Results for Cc1nn(Cc2ccc(Cl)cc2)c(C)c1NC(=O)c1noc2c1CCc1ccccc1-2 ?
A549 viability: inconclusive; GALK inh: 4.3%; rTrxR1 inhibitor: 8.2%; Nrf2 inh: 16.4µM*; Nrf2 activator: 0.2%; TrxR1 substrate: -2.8%

What do the screens show for `O=S(=O)(Nc1ccc2c(c1)nc1n2CCN(Cc2ccccc2)C1)c1ccc(Cl)cc1`?
A549 viability: inconclusive; GALK inh: 6.2%; rTrxR1 inhibitor: -22.4%; Nrf2 inh: 13µM*; Nrf2 activator: -0.5%; TrxR1 substrate: 4.2%

What do the screens show for `Cc1oc(-c2ccccc2Cl)nc1Cn1c(SCc2cccc(F)c2)nc2cccnc21`?
A549 viability: -21.7%; rTrxR1 inhibitor: -1.3%; Nrf2 inh: inconclusive; Nrf2 activator: -1.3%; TrxR1 substrate: 13.3%

How did COc1ccccc1C1C=C(c2ccc(Cl)cc2)Nc2nc(-c3ccc(Cl)cc3)nn21 (centres undefined) do in these assays?
A549 viability: -0.5%; rTrxR1 inhibitor: 18.5%; Nrf2 inh: inconclusive; Nrf2 activator: -0.1%; TrxR1 substrate: -1.0%

How did CCc1c(C)c(C#N)c2nc3ccccc3n2c1Nc1cccc(C(F)(F)F)c1 do in these assays?
A549 viability: 2.7%; rTrxR1 inhibitor: 10.7%[11.4 µM]; Nrf2 inh: 6.4%; Nrf2 activator: -0.8%; TrxR1 substrate: 12.5%[11.4 µM]

What do the screens show for `O=C(Cn1cc(SCc2ccc(Cl)cc2)c2ccccc21)N1CCCC1`?
A549 viability: -2.8%; rTrxR1 inhibitor: 17.1%; Nrf2 inh: -7.1%; Nrf2 activator: -0.4%; TrxR1 substrate: -5.7%

What do the screens show for `O=C(C1COc2cc(S(=O)(=O)Nc3ccc(Cl)cc3)ccc2O1)N1CCCC1` (centres undefined)?
A549 viability: -4.9%; rTrxR1 inhibitor: 8.8%[57.1 µM]; Nrf2 inh: 25.9µM*; Nrf2 activator: -0.1%; TrxR1 substrate: -3.5%[57.1 µM]

How did Cc1cc(N2CCCC2)ccc1NC(=O)COc1cccc(C(F)(F)F)c1 do in these assays?
A549 viability: -19.5%; GALK inh: 7.3%; rTrxR1 inhibitor: 12.6%; Nrf2 inh: 5.8µM*; Nrf2 activator: -1.1%; TrxR1 substrate: 0.5%

How did COc1ccc(CCNC(=S)NC(=O)c2ccc(Br)cc2)cc1OC do in these assays?
A549 viability: 1.0%; GALK inh: 4.9%; rTrxR1 inhibitor: 5.7%; Nrf2 inh: 14.6µM*; Nrf2 activator: 2.7%; TrxR1 substrate: -3.1%

How did O=C(CSc1n[nH]c(-c2ccc(S(=O)(=O)NC3CCCCC3)cc2)n1)N1CCCC1 do in these assays?
A549 viability: -13.5%; GALK inh: 0.5%; rTrxR1 inhibitor: 25.5%; Nrf2 inh: 16.4µM*; Nrf2 activator: 0.3%; TrxR1 substrate: 185.9%

Results for O=C(NCc1ccco1)c1ccc(-c2ccc(F)c(F)c2)c2ccoc12 ?
Nrf2 activator: 0.3%[9.22 µM]

What do the screens show for `C=CC(=O)Nc1cccc(Oc2ccnc(Nc3ccc(N4CCN(C)CC4)cc3)n2)c1`?
A549 viability: 1.64µM*; rTrxR1 inhibitor: 9.8%; Nrf2 inh: inconclusive; Nrf2 activator: 16.6%; TrxR1 substrate: 0.1%

What do the screens show for `CC(=O)c1cccc(NS(=O)(=O)c2ccc(N/C=C\C(=O)c3ccc(F)cc3)cc2)c1`?
A549 viability: inconclusive; GALK inh: -2.6%; rTrxR1 inhibitor: 9.8%[57.1 µM]; Nrf2 inh: 25.9µM*; Nrf2 activator: 4.6%; TrxR1 substrate: 5.6%[57.1 µM]

How did Cc1ccc2c(c1)nnn2C1CCN(S(=O)(=O)c2ccc(C(=O)N3C(C)CCCC3C)cc2)CC1 (centres undefined) do in these assays?
A549 viability: inconclusive; GALK inh: -3.5%; rTrxR1 inhibitor: 9.4%; Nrf2 inh: 10.3µM*; Nrf2 activator: 6.5%; TrxR1 substrate: 2.6%

What do the screens show for `Cc1cccc(NC(=O)CN2C(=O)COc3ccc(S(=O)(=O)N4CCC(C)CC4)cc32)c1C`?
A549 viability: 0.3%; rTrxR1 inhibitor: 31.6%; Nrf2 inh: -6.5%; Nrf2 activator: -0.3%; TrxR1 substrate: 0.7%

How did CCC(C)NC(=O)C1CCN(S(=O)(=O)c2ccc3c(c2)CCCN3C(C)=O)CC1 (centres undefined) do in these assays?
A549 viability: 0.3%; rTrxR1 inhibitor: 15.1%[57.1 µM]; Nrf2 activator: 1.0%; TrxR1 substrate: -0.1%[57.1 µM]

What do the screens show for `COc1ccc(Br)cc1C(=O)Nc1ccc(N2CCCC2)cc1`?
A549 viability: 0.7%; GALK inh: 1.8%; rTrxR1 inhibitor: 21.0%; Nrf2 inh: inconclusive; Nrf2 activator: 13.9%; TrxR1 substrate: 7.3%

Results for Cc1ccc(S(=O)(=O)N2CCN(C(=O)/C=C/c3ccco3)CC2)cc1 ?
A549 viability: 0.4%; GALK inh: -1.1%; rTrxR1 inhibitor: 8.4%[57.1 µM]; Nrf2 inh: -5.2%; Nrf2 activator: 7.1%; TrxR1 substrate: 6.3%[57.1 µM]

What do the screens show for `CCCOc1nc2c(c(=O)n(C)c(=O)n2C)n1Cc1cccc2ccccc12`?
A549 viability: -10.6%; GALK inh: 1.1%; rTrxR1 inhibitor: 8.1%; Nrf2 inh: 18.4µM*; Nrf2 activator: -0.1%; TrxR1 substrate: -12.0%
